Laboratory results as given in publication PMC5540273 (PLoS ONE, 2017).

What was measured:
Conditions in all cases: concentration: 1 μM, replicates: in singlicate; n = 1
TAK1 = tested on: T1, TAK1
T1 construct: gene MAP3K7

TAOK1 = tested on: TAOK1
TAOK2 = tested on: TAOK2
TAOK3 = tested on: TAOK3
TBK1 = tested on: TBK1
TEC = tested on: TEC
TESK1 = tested on: TESK1
TGFBR1 = tested on: TGFBR1
TGFBR2 = tested on: TGFBR2
TIE1 = tested on: TIE1
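Also: KINOMEscan kinase panel screen.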

O=C1NC(=O)C(c2ccccc2)=C1Nc1cccc(O)c1 [SB-390534]
%Inh (TAK1): 0% | %Inh (TAOK1): 30% | %Inh (TAOK2): 22% | %Inh (TAOK3): 18% | %Inh (TBK1): 14% | %Inh (TEC): 0% | %Inh (TESK1): 13% | %Inh (TGFBR1): 6% | %Inh (TGFBR2): 0% | %Inh (TIE1): 22%

CCC(=O)c1c(-c2ccccc2)c2cc(Cl)ccc2c(=O)n1Cc1cc(S(C)(=O)=O)n(CCC(C)(C)O)n1
%Inh (TAK1): 31% | %Inh (TAOK1): 9% | %Inh (TAOK2): 0% | %Inh (TAOK3): 0% | %Inh (TBK1): 20% | %Inh (TEC): 6% | %Inh (TESK1): 21% | %Inh (TGFBR1): 6% | %Inh (TGFBR2): 19% | %Inh (TIE1): 16%

COc1cccc(C2=C(N(C)c3ccccc3)C(=O)NC2=O)c1 [SB-334865]
%Inh (TAK1): 0% | %Inh (TAOK1): 0% | %Inh (TAOK2): 0% | %Inh (TAOK3): 0% | %Inh (TBK1): 3% | %Inh (TEC): 2% | %Inh (TESK1): 24% | %Inh (TGFBR1): 29% | %Inh (TGFBR2): 10% | %Inh (TIE1): 0%
